Active and inactive are the calls of the source.
How the values were obtained:
[1] = binders of probe aFSTL3 on microarray, primary screen, stem cell growth factor project, biochemical, small-molecule microarray, fluorescence 635/667 (AID 1064); conditions: higher = more signal;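 note: measures binding of the biotinylated anti-FSTL3 antibody to printed compounds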
[2] = binders from COS7 lysate, DM2A8 probe, primary screen, torsin A project, cell lysate, small-molecule microarray, fluorescence 635/667 (AID 1065); conditions: higher = more signal, COS7 lysate expressing mutant human TOR1A
[3] = binders of probe aFGF2 on microarray, primary screen, stem cell growth factor project, biochemical, small-molecule microarray, fluorescence 635/667 (AID 1067); conditions: higher = more signal;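 note: measures binding of biotinylated aFGF2 protein to printed compounds on slides; z-score merges feature fluorescence and signal-to-noise across triplicate slides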
[4] = binders of probe aFGF10 on microarray, primary screen, stem cell growth factor project, biochemical, small-molecule microarray, fluorescence 635/667 (AID 1071); conditions: higher = more signal;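 note: score merges 667 nm spot intensity and signal to noise from triplicate slides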
[5] = molecular target: Neurogenic locus notch homolog protein 2 (Homo sapiens) (UniProt Q04721); assay: Notch2 binders on small-molecule microarrays, primary screen, biochemical, small-molecule microarray, 635 nm fluorescence, stem cell growth factors (AID 1073); conditions: Notch2 binding, higher = more signal
[6] = molecular target: Pro-neuregulin-1, membrane-bound isoform (Homo sapiens) (UniProt Q02297); assay: NRG1 binders on small-molecule microarrays, primary screen, psychiatric disease protein project, biochemical, small-molecule microarray, fluorescence 635/667 (AID 1075); conditions: NRG1 binding, 635 nm fluorescence, higher = more signal;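 note: score combines 667 nm spot fluorescence with signal to noise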
Chain of Pro-neuregulin-1, membrane-bound isoform (Homo sapiens) (Q02297 whole entry, looked up, the tested form may be a part, canonical isoform): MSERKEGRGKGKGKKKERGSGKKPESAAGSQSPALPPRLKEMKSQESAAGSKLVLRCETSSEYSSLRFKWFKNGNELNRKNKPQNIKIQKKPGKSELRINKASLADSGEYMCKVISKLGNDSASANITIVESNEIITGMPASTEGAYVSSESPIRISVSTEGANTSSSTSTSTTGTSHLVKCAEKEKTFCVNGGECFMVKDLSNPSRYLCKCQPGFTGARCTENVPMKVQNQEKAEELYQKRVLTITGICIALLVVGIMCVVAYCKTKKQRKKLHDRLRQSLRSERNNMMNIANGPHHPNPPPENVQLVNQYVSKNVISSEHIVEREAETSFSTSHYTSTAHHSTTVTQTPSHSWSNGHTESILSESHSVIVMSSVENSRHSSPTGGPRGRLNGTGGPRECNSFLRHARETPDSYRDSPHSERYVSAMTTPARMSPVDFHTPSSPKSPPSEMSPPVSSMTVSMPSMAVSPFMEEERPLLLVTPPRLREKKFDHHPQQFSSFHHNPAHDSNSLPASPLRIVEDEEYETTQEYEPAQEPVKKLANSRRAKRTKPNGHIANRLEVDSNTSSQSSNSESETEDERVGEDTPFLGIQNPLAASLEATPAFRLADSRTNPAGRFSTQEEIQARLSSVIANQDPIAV

[7] = tested on: Neuregulin-1 EGF-like domain; assay: binders of neuregulin-1 EGF-like domain, primary screen, biochemical, small-molecule microarray, 635 nm fluorescence (AID 1081); conditions: small-molecule microarray binding, higher = more signal;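 note: binding of the protein to compounds printed on small-molecule microarray slides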
[8] = FRG1 promoter luciferase signal modulators, primary screen, FRG1 inhibition for FSHD, cell-based, C2C12 myotubes, firefly/Renilla luciferase, luminescence (AID 1084); conditions: higher = more signal, called active from +8 up or from −8 down
[9] = binders of probe aFST on microarray, primary screen, stem cell growth factor project, biochemical, small-molecule microarray, fluorescence 635/667 (AID 1086); conditions: higher = more signal;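 note: score merges 667 nm fluorescence with signal-to-noise of each printed compound spot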
[10] = binders of probe aHhip on microarray, primary screen, stem cell growth factor project, biochemical, small-molecule microarray, fluorescence 635/667 (AID 1087); conditions: higher = more signal;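 note: score merges spot fluorescence at 667nm with spot signal to noise ratio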
[11] = tested on: PRMT1 (protein arginine N-methyltransferase 1); assay: PRMT1 binders on small-molecule microarrays, primary screen, biochemical, small-molecule microarray, 635 nm fluorescence (AID 1088); conditions: small-molecule microarray binding, higher = more signal;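 note: binding of Prmt1 protein to compounds spotted on small-molecule microarray slides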
[12] = yeast growth modulation, basal conditions, primary screen, YJM789 clinical isolate, OD600, 24 h (AID 1089);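 note: growth of clinical yeast isolate S. cerevisiae YJM 789 seeded 1000 cells per well; test concentration not given here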; conditions: S. cerevisiae YJM789 growth, higher = more signal, called active from +8 up or from −8 down
[13] = fission yeast growth modulation, primary screen, strain 972, OD600, 24 h, no modulator (AID 1090);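 note: basal condition with compound alone and no growth modifier present; test concentration not given here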; conditions: S. pombe 972 growth, higher = more signal, called active from +8 up or from −8 down
[14] = S. cerevisiae growth modulation with rapamycin, primary screen, strain BY4716, OD600, 96 h (AID 1091); conditions: higher = more signal, called active from +8 up or from −8 down; note: test concentration not given here
[15] = molecular target: Torsin-1A-interacting protein 2 (Homo sapiens) (UniProt Q8NFQ8); assay: LULL1 binders on small-molecule microarray, primary screen, cell lysate, human LULL1 lysate, 635/667 nm fluorescence (AID 1092); conditions: hLULL1 lysate binding, 635 nm fluorescence, higher = more signal;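 note: probe is lysate of COS7 cells overexpressing human LULL1; score merges per-feature 667 nm fluorescence with signal-to-noise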
Chain of Torsin-1A-interacting protein 2 (Homo sapiens) (Q8NFQ8 whole entry, looked up): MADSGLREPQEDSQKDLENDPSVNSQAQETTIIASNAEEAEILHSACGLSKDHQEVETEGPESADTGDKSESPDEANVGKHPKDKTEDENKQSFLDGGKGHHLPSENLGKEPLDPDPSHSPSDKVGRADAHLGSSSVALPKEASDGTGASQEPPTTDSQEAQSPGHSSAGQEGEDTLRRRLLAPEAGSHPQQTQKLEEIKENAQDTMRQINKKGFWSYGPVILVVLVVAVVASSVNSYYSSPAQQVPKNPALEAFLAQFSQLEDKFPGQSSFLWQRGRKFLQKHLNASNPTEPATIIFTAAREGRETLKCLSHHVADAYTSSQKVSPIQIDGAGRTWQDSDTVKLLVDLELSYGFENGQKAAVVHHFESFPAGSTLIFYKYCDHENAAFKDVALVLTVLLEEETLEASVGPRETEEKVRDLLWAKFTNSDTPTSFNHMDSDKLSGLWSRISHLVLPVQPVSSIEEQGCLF

[16] = E. coli growth modulation, two-sided OD650, primary screen, E. coli filamentation project, strain DRC41, 24 h (AID 1093); conditions: OD650, 24 h, higher = more signal, called active from +8 up or from −8 down;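 note: MC1000 strain lacking acrAB efflux and sulA so SOS filamentation is blocked; test concentration not given here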
[17] = small-molecule microarray binders of probe aLefty2, primary screen, biochemical, biotinylated probe, 635/667 nm fluorescence (AID 1094); conditions: higher = more signal;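 note: score merges spot fluorescence near 667 nm with spot signal-to-noise ratio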
[18] = tested on: Noggin (protein binding on small-molecule microarray); assay: Noggin binders on small-molecule microarray, primary screen, biochemical, 635/667 nm fluorescence (AID 1095); conditions: 635 nm fluorescence, higher = more signal;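 note: score merges 667 nm feature fluorescence with signal to noise over triplicate slides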
[19] = molecular target: Neurogenic locus notch homolog protein 3 (Homo sapiens) (UniProt Q9UM47); assay: NOTCH3 binders on small-molecule microarray, primary screen, biochemical, 635/667 nm fluorescence (AID 1096); conditions: NOTCH3 binding, 635 nm fluorescence, higher = more signal
Chain of Neurogenic locus notch homolog protein 3 (Homo sapiens) (Q9UM47 whole entry, looked up): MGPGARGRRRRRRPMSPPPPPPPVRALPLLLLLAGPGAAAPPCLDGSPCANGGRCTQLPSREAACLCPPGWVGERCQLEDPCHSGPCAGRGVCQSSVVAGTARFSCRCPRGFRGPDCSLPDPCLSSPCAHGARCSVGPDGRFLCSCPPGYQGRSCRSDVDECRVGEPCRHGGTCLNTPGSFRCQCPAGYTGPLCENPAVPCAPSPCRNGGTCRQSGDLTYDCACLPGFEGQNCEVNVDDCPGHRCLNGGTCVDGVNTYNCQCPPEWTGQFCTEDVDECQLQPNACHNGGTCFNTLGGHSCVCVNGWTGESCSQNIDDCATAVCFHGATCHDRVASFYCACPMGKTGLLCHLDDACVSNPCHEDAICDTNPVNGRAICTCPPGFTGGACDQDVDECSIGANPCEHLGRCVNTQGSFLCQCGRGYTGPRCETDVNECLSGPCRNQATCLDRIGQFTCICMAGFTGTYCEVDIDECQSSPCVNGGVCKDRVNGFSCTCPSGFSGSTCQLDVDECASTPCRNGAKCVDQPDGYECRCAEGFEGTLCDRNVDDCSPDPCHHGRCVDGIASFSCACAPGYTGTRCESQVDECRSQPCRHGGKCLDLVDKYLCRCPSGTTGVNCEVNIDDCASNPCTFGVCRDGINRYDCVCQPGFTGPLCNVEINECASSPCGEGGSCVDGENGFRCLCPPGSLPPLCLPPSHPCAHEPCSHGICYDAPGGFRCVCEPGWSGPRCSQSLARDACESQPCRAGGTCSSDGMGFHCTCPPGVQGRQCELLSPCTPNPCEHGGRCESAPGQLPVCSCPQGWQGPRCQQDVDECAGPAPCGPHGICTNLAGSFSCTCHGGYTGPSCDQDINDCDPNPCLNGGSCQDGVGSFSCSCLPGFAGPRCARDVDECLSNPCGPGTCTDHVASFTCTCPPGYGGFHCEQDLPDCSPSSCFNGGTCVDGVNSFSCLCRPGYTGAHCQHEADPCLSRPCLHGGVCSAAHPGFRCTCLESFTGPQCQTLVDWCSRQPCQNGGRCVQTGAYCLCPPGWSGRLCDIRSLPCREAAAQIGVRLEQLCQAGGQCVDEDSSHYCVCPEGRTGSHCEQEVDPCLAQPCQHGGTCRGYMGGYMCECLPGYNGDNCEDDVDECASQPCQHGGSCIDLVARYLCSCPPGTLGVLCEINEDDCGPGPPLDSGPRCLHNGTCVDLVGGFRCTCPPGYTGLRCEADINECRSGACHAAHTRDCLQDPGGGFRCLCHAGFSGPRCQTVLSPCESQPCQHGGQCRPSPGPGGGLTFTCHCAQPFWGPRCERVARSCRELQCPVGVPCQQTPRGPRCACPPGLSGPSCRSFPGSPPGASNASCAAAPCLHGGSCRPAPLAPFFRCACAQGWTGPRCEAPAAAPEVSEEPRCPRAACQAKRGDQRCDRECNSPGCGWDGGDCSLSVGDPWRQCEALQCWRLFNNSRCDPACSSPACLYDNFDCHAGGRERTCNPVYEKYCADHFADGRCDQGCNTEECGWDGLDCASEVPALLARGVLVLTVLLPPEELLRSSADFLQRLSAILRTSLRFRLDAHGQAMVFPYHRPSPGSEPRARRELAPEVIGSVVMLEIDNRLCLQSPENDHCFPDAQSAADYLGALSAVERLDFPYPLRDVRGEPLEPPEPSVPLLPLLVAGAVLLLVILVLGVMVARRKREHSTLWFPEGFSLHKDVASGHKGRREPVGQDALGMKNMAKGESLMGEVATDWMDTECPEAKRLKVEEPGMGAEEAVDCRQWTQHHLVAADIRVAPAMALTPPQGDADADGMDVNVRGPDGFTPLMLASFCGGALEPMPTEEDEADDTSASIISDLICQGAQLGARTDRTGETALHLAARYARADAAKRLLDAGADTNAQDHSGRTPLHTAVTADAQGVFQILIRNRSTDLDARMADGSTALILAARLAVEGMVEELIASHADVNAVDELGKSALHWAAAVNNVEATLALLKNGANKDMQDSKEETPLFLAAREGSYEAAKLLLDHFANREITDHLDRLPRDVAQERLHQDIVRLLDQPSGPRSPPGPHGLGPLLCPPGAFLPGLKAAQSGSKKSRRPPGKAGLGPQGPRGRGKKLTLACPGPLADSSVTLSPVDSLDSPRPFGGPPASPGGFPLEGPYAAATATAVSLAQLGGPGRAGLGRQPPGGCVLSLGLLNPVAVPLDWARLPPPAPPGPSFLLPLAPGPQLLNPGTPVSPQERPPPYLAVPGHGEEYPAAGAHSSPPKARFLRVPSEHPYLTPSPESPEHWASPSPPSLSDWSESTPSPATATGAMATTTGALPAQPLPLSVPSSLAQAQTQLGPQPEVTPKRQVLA

[20] = small-molecule microarray binders of probe aEGFR, primary screen, biochemical, biotinylated probe, 635/667 nm fluorescence (AID 1097); conditions: higher = more signal;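 note: probe is a biotinylated anti-EGFR antibody binding compounds printed on slides; score combines fluorescence near 667 nm and signal to noise of each spot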

Compound	composite z-score [1]	composite z-score [2]	composite z-score [3]	composite z-score [4]	composite z-score [5]	composite z-score [6]	composite z-score [7]	z-score [8]	composite z-score [9]	composite z-score [10]	composite z-score [11]	z-score [12]	z-score [13]	z-score [14]	composite z-score [15]	z-score [16]	composite z-score [17]	composite z-score [18]	composite z-score [19]	composite z-score [20]
CC(C)=NOC(C)CN1CCCCc2nc(C)c(C)cc21 (stereo not given)	-0.216	0.927	-0.0858	0.0948	-0.134	0.152	0.093	0.265 (inactive)	0.142	0.0695	0.434	-0.139 (inactive)	-0.104 (inactive)	-0.0334 (inactive)	1.04	0.194 (inactive)	-0.0441	0.634	-0.0247	-0.027
C=CC[C@@H]1C=C[C@H](ON=CC[C@@H]2C=C[C@H](OC(C)=O)[C@@H](COC(C)=O)O2)[C@@H](CO)O1	-0.256	0.52	-0.0864	0.75	1.12	1.06	1.11	0.411 (inactive)	1.06	-0.314	1.26	0.953 (inactive)	0.489 (inactive)	0.476 (inactive)	1.3	0.558 (inactive)	0.235	0.984	1.05	0.169
O=C1C[C@H](c2ccccc2)[C@H](c2ccc(Br)cc2)O1	-0.295	0.246	-0.0761	0.289	0.0429	-0.482	-0.293	-0.78 (inactive)	0.133	-0.0994	-0.146	-3.83 (inactive)	-11.8 (active)	-1.84 (inactive)	-0.247	0.421 (inactive)	-0.224	0.401	-0.489	-0.17
CCN(CC)CC(O)CN1CCCCc2nc(C)c(C)cc21 (stereo not given)	-0.482	1.04	-0.14	0.456	0.635	-0.164	1.07	-1.2 (inactive)	0.101	-0.112	0.357	-1.59 (inactive)	-1.34 (inactive)	-0.425 (inactive)	0.657	-0.0207 (inactive)	-0.343	0.454	0.431	-0.0148
CCN1C(=O)[C@H]2[C@H]3[C@H](O)[C@H](O)CC(=NOC[C@@H](O)COCc4ccco4)[C@H]3CC[C@H]2C1=O	-0.905	2.38	-0.318	-1.68	-0.886	-0.502	0.456	-0.172 (inactive)	-0.104	0.0578	1.21	-0.0365 (inactive)	-0.258 (inactive)	-0.0439 (inactive)	0.327	0.316 (inactive)	-0.339	1.79	0.0738	-0.099
COC(=O)CC=C1c2ccccc2[C@H](OC)[C@H]1C	-0.033	-0.113	-0.0044	0.234	-0.0929	-0.395	-0.293	0.009 (inactive)	0.137	-0.0296	-0.32	0.649 (inactive)	0.863 (inactive)	0.387 (inactive)	-0.655	0.194 (inactive)	-0.0732	0.189	-0.562	-0.0657
CCOC(=O)[C@H](CC(C)C)NC(=O)CCC1CC(OC(=O)NCc2ccc3c(c2)OCO3)CC2(CCCC(COC(=O)NCCOc3ccccc3)O2)O1 (stereo not given in full)	-0.538	0.143	-0.11	0.652	1.36	0.843	0.943	0.929 (inactive)	0.0762	0.276	1.17	-0.337 (inactive)	0.774 (inactive)	-0.211 (inactive)	1.68	0.097 (inactive)	-0.0928	0.878	1.11	-0.013
COC(=O)[C@H](C)NC(=O)CCC1CC(OC(=O)NCc2ccc3c(c2)OCO3)CC2(CCCC(COC(=O)NCc3ccccc3)O2)O1 (stereo not given in full)	-0.344	0.0374	0.0025	0.721	0.748	0.52	0.877	-0.156 (inactive)	0.0613	-0.212	1.23	0.24 (inactive)	0.532 (inactive)	0.274 (inactive)	1.64	0.326 (inactive)	-0.157	0.888	1.09	-0.0234
COC(=O)[C@H](Cc1ccccc1)NC(=O)[C@@H](C)CO	0.503	0.482	-0.0105	0.417	0.458	-0.35	0.867	0.313 (inactive)	0.53	-0.0672	1.41	-0.152 (inactive)	-0.187 (inactive)	0.22 (inactive)	0.738	-0.503 (inactive)	0.0498	0.441	0.588	0.169
COc1ccc(COC(=O)NN=C2C[C@@H](O)[C@@H](O)[C@@H]3[C@@H]4C(=O)N([C@@H](C)c5ccccc5)C(=O)[C@@H]4CC[C@H]23)cc1	1.87	0.287	-0.0614	-0.129	-0.249	-0.413	-0.592	-0.797 (inactive)	0.951	-0.226	-0.517	-0.21 (inactive)	-0.0145 (inactive)	-0.556 (inactive)	0.621	0.92 (inactive)	0.484	-0.245	-0.184	-0.137

Source: PubChem BioAssay
